Experimental data reported in PubChem BioAssay.

These compounds were tested against Torsin-1A-interacting protein 2 (Homo sapiens) (UniProt Q8NFQ8) (assay: LULL1 binders on small-molecule microarray, primary screen, cell lysate, human LULL1 lysate, 635/667 nm fluorescence (AID 1092;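 further: probe is lysate of COS7 cells overexpressing human LULL1; score merges per-feature 667 nm fluorescence with signal-to-noise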)). Settings: hLULL1 lysate binding, 635 nm fluorescence, higher = more signal.
Torsin-1A-interacting protein 2 (Homo sapiens), sequence (Q8NFQ8 whole entry, looked up): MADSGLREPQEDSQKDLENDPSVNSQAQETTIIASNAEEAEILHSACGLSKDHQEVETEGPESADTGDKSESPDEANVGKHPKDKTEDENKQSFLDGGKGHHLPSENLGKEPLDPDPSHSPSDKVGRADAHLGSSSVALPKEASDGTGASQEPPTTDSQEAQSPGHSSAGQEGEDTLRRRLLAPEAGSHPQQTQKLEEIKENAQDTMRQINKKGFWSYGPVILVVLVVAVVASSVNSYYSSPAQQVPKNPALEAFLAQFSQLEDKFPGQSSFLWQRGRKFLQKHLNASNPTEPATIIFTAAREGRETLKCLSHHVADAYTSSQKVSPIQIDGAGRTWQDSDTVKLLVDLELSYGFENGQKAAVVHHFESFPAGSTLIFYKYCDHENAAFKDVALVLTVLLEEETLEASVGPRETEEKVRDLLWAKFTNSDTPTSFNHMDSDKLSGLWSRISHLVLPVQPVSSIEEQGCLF
Work on `CO[C@H]1O[C@H](CO)[C@@H](OC(=O)Nc2ccc3c(c2)OCO3)[C@H](OC(=O)Nc2ccc3c(c2)OCO3)[C@@H]1OC(=O)Nc1ccc2c(c1)OCO2` yielded a composite z-score of 3.44.
`CCCC1(C(=O)OC)C=C2C(=C(C)C(=O)C2C)CN1` (stereo not given) showed a composite z-score of 0.941.
`CO[C@H]1O[C@H](CO)[C@@H](OC(=O)Nc2ccccc2)[C@H](OC(=O)c2cc3ccccc3[nH]2)[C@H]1OC(=O)c1cc2ccccc2[nH]1` was tested, and the composite z-score was 0.87.
For `O=C1O[C@H](c2ccccc2)[C@H](c2ccccc2)N2[C@H]1[C@@H](C(=O)O)[C@]1(C(=O)Nc3ccc(C#CCCO)cc31)[C@H]2c1ccccc1OCCO`, the composite z-score was 2.97.
For `CCCCC[C@H]1OC[C@@]23C=C(Br)[C@@H](CC12)[C@@]1(CO1)C3=O` (stereo not given in full), the composite z-score was 0.24.
Compound `CCCCN1CC=CC23O[C@@H]4/C=C\CCC(C)OC(=O)C4[C@H]2C(=O)N(CCCO)[C@@H]3C1=O` (stereo not given in full) has a composite z-score of 0.879.
In the case of `CC[C@@H]1C=C(C(=O)O)[C@H](c2ccc(C#N)cc2)N1S(=O)(=O)c1ccc(C)cc1`, the composite z-score is reported as 3.47.
`O=C1[C@H]2C=C(I)[C@H](C[C@@H]2OCCOCCO)[C@@]12CO2` showed a composite z-score of 0.6.
With `COCCOC(=O)N1C(=O)[C@@]2(c3cc(C#CC4=CCCCC4)ccc31)[C@H](C(=O)Nc1nc3ccccc3s1)[C@H]1C(=O)O[C@H](c3ccccc3)[C@H](c3ccccc3)N1[C@@H]2c1ccc(O)cc1` the composite z-score was 2.38.
With `COc1ccc([C@H]2OC[C@@H]3C[C@H](Cc4ccccc4)C(=O)N32)cc1` the composite z-score was 0.449.
Work on `NC(=O)NCC#Cc1ccc2c(c1)[C@]1(C(=O)N2)[C@H](c2ccccc2OCCO)N2[C@H](c3ccccc3)[C@H](c3ccccc3)OC(=O)[C@H]2[C@@H]1C(=O)O` yielded a composite z-score of 1.31.
`CC1CC/C=C\[C@H]2OC34C=CCN(c5ccc(Cl)cc5)C(=O)[C@H]3N(C(C)CO)C(=O)[C@]4(C)C2C(=O)O1` (stereo not given in full) showed a composite z-score of -1.05.
`CCOC(=O)C1=C[C@@H](C(C)C)N(S(=O)(=O)c2ccc(C)cc2)[C@H]1c1ccc(C(F)(F)F)cc1` was tested, and the composite z-score was 3.17.
`OCCCC1=CC(c2ccc(CN3CCCC3)cc2)N(Cc2cc3c(cc2Br)OCO3)CC1` (stereo not given) gave a composite z-score of -0.692.
With `CCCCCCCCCC(O)C1C=CC2C(=O)N(c3ccccc3)C(=O)C2N1Nc1cc(OC)c(OC)c(OC)c1` (stereo not given) the composite z-score was 2.23.
Work on `COCCCNC(=O)[C@@]1(CCC(=O)OC(C)(C)C)N=C(c2ccc(OCCCO)cc2)O[C@H]1c1ccccc1N=[N+]=[N-]` yielded a composite z-score of 3.13.
`COc1cc(OC)c(C(O)C2C=CC3C(=O)N(Cc4ccccc4)C(=O)C3N2n2cnnc2)cc1Br` (stereo not given) gave a composite z-score of 2.89.
In the case of `C[N+](C)(C)CCCC[C@@H]1NC(=O)[C@@H]2C[C@H](C(=O)NCCCCCCN)[C@H](c3cccc(OCCO)c3)N2C1=O`, the composite z-score is reported as 2.44.
In the case of `O=C1C2C=CC(C(O)C3CC=CCC3)N(Nc3ccccc3)C2C(=O)N1c1ccccc1` (stereo not given), the composite z-score is reported as 3.09.
Work on `C=CCNC(=O)[C@H]1[C@@H]2C(=O)O[C@@H](c3ccccc3)[C@@H](c3ccccc3)N2[C@@H](c2ccccc2OCCO)[C@]12C(=O)N(C(=O)OCCOC)c1ccc(C#CC3(O)CCCCCC3)cc12` yielded a composite z-score of 3.1.
`COCCOC(=O)N1C(=O)[C@@]2(c3cc(C#CC4=CCCCC4)ccc31)[C@H](c1ccccc1OCCO)N1[C@H](c3ccccc3)[C@H](c3ccccc3)OC(=O)[C@H]1[C@@H]2C(=O)NC[C@H](O)c1ccccc1` was tested, and the composite z-score was 2.54.
Work on `CCCC[C@@H](O)C1=C(COc2ccccc2)C[C@H]2C(=O)N(Cc3ccccc3)C(=O)[C@H]2[C@H]1CO` yielded a composite z-score of 0.492.
With `O=C1OCCC/C=C\[C@H]2OC34C=CCN(c5ccc6ccccc6c5)C(=O)[C@H]3N(CCO)C(=O)[C@@H]4C12` (stereo not given in full) the composite z-score was 0.25.
Compound `COC(=O)c1c(CC[C@@H](CO)NC(=O)N[C@@H](C)Cn2cc(-c3ccccn3)nn2)oc(C(C)=O)c1C(=O)OC` has a composite z-score of 1.42.
`CC(C)C[C@@H]1NC(=O)[C@@H]2C[C@H](C(=O)NCCCCCCN)[C@H](c3cccc(OCCO)c3)N2C1=O` showed a composite z-score of 2.98.
With `[N-]=[N+]=Nc1ccccc1C[C@@]1(C(=O)N2CCOCC2)N=C(c2ccc(OCCCO)cc2)O[C@@H]1c1ccccc1` the composite z-score was 3.38.
For `CCOC(=O)C[C@H]1[C@H](OC(=O)c2cc3ccccc3oc2=O)[C@@H](NC(=O)CC(C)C)c2cc(OCCCO)ccc2N1C(=O)c1ccc2ccccc2n1`, the composite z-score was 1.09.
With `Cc1ccc(NN2C(C(O)c3c(F)cccc3Cl)C=CC3C(=O)N(C4CCCCC4)C(=O)C32)cc1` (stereo not given) the composite z-score was 3.02.
Compound `O=C1O[C@@H](c2ccccc2)[C@@H](c2ccccc2)N2[C@@H](c3ccc(OCCO)cc3)[C@]3(C(=O)Nc4ccc(C#CC5=CCCCC5)cc43)[C@@H](C(=O)NC[C@H](O)c3ccccc3)[C@H]12` has a composite z-score of 2.46.
For `CCCN1C(=O)[C@]2(Cc3ccccc31)N=C(c1ccc(OCCCO)cc1)O[C@@H]2c1ccccc1`, the composite z-score was 2.74.
In the case of `C[N+](C)(C)CCCCCCNC(=O)[C@@H]1C[C@@H]2C(=O)N3CCC[C@H]3C(=O)N2[C@@H]1c1ccc(O)cc1`, the composite z-score is reported as 2.9.
`CCOC(=O)C[C@H]1[C@H](OC(=O)c2ccc(C(=O)c3ccccc3)cc2)[C@@H](NC(=O)CC(C)C)c2cc(OCCCO)ccc2N1C(=O)c1ccccc1` showed a composite z-score of 2.03.
In the case of `CC1CC/C=C\[C@H]2OC34C=CCN(C(C)C)C(=O)[C@H]3N(CCO)C(=O)[C@@H]4C2C(=O)O1` (stereo not given in full), the composite z-score is reported as -0.021.
`[N-]=[N+]=Nc1ccccc1C[C@]1(C(=O)N2CCOCC2)COC(c2ccc(OCCCO)cc2)=N1` gave a composite z-score of 3.51.
`CCCCCCc1nc(Cc2cc(OC)c(OC)c(OC)c2)cc2c1[Si](C(C)C)(C(C)C)OC2` showed a composite z-score of -0.233.
